Laboratory results published in PubChem BioAssay (NCATS).
Records with an inconclusive call do not appear. Where a call stands in place of a potency, no number is given. Values without a mark were called inactive. Activity calls are given as the source filed them. The call rests on the fitted dose curve; in most records, active means well fitted curve in the direction sought with a large enough effect; inconclusive means small, poorly fitted or top-dose-only effect, or another doubt; inactive means no such curve, though single readings can be large; an effect the other way counts as inactive or inconclusive. Where a SMILES comes first, the peptide text is derived from it. The star is where a group is joined. AFC = O=c1cc(C(F)(F)F)c2ccc(N*)cc2o1

Assays:
[1] = Primary qHTS for inhibitors of nuclear receptor binding SET domain protein 2 (NSD2) in an isogenic RCH-ACV NSD2 p.E1099K mutant (9B) (AID 1645876)
[2] = Primary qHTS for inhibitors of nuclear receptor binding SET domain protein 2 (NSD2) in an RCH-ACV wild type WT cells (2C) (AID 1645877)
Further: nearly all actives have a fitted effect of over 70% in size.
Potency means the concentration at half of the fitted maximal effect.

For `CC1(C)CC[C@]2(C(=O)O[C@@H]3O[C@H](CO)[C@@H](O)[C@H](O)[C@H]3O)CC[C@]3(C)C(=CCC4[C@@]5(C)C[C@@H](O)[C@H](O)[C@](C)(C(=O)O)C5CC[C@]43C)C2C1O` (stereo partly drawn), the Potency [1] was “inactive” and the Potency [2] was “inactive”.

For `O=C1OCc2cc3cccc(O[C@@H]4O[C@H](CO)[C@@H](O)[C@H](O)[C@H]4O)c3c(O)c21`, the Potency [1] was “inactive” and the Potency [2] was “inactive”.

For `Cc1[nH]nc(C(F)(F)F)c1Cc1sc2c(c1C(=O)N1C[C@](C)(O)CO1)c(=O)n(C)c(=O)n2C(C)C`, the Potency [1] was “inactive” and the Potency [2] was “inactive”.

With `CC1CC2OC3(OC2C(C)(C)O)C1C1(C)CCC24CC25CCC(O[C@@H]2OC[C@@H](O)[C@H](O)[C@H]2O)C(C)(C)C5CC=C4C1(C)C3O` (stereo partly drawn) the Potency [1] was “inactive” and the Potency [2] was “inactive”.

In the case of `CC1(O)CC(O)C2(O)C=COC(O[C@@H]3O[C@H](CO)[C@@H](O)[C@H](O)[C@H]3O)C12` (stereo partly drawn), the Potency [1] is reported as “inactive” and the Potency [2] is reported as “inactive”.

In the case of `CC(=O)O[C@@H]1[C@@H](O)[C@H](C)O[C@@H](O[C@H]2[C@@H]3C=CO[C@@H](O[C@@H]4O[C@H](CO)[C@@H](O)[C@H](O)[C@H]4O)[C@@H]3[C@@]3(CO)O[C@@H]23)[C@@H]1OC(=O)/C=C/c1ccccc1`, the Potency [1] is reported as “inactive” and the Potency [2] is reported as “inactive”.

In the case of `COC(=O)CCc1cc2ccoc2c(OC)c1O[C@@H]1O[C@H](CO)[C@@H](O)[C@H](O)[C@H]1O`, the Potency [1] is reported as “inactive” and the Potency [2] is reported as “inactive”.

In the case of `C[C@@H]1O[C@@H](O[C@H]2[C@H](O)[C@@H](C(=O)O)O[C@@H](O[C@H]3CC[C@@]4(C)C(CC[C@]5(C)C4CC=C4C6CC(C)(C)CC[C@]6(C(=O)O)CC[C@]45C)C3(C)C)[C@@H]2O[C@@H]2OC[C@@H](O)[C@H](O)[C@H]2O)[C@H](O)[C@H](O)[C@H]1O` (stereo partly drawn), the outcome [1] is reported as “inactive [at 9.23 µM]” and the outcome [2] is reported as “inactive [at 9.23 µM]”.

In the case of `CC(C)C(N)C(=O)OCCOCn1cnc2c(=O)[nH]c(N)nc21` (stereo not drawn), the Potency [1] is reported as “inactive” and the Potency [2] is reported as “inactive”.

With `CC1=CC(=O)[C@H]2C(C)(C)CCC[C@]2(C)[C@@]1(O)CO` the Potency [1] was “inactive” and the Potency [2] was “inactive”.

In the case of `Nc1nc2c(ncn2[C@@H]2O[C@H](CO)[C@@H](O)[C@H]2O)c(=O)[nH]1`, the Potency [1] is reported as “inactive” and the Potency [2] is reported as “inactive”.

In the case of `CC(=O)/C=C/[C@H]1[C@](C)(O)[C@@H](O)[C@H](OC(C)=O)C2C(C)(C)CCC[C@@]21C` (stereo partly drawn), the Potency [1] is reported as “inactive” and the Potency [2] is reported as “inactive”.

For `CC(=O)N[C@@H](Cc1c[nH]c2ccccc12)C(=O)N[C@@H](CCC(=O)O)C(=O)N[C@@H](Cc1cnc[nH]1)C(=O)N[C@@H](CC(=O)O)C(=O)Nc1ccc2c(C(F)(F)F)cc(=O)oc2c1` (Ac-WEHD-{AFC}), the Potency [1] was “inactive” and the Potency [2] was “inactive”.

In the case of `COc1ccc(N(C)c2nc(C)nc3ccccc23)cc1`, the Potency [1] is reported as 13.2 nM (active) and the Potency [2] is reported as 11.8 nM (active).

In the case of `CC12CCC(OC3OC(CO)C(O)C(OC4OC(CO)C(O)C(O)C4O)C3O)CC1CCC1C2CCC2(C)/C(=C3/COC(=O)C3)CCC12O` (stereo not drawn), the Potency [1] is reported as “inactive” and the Potency [2] is reported as “inactive”.

For `CC(C)C(=O)OC[C@H]1O[C@H](O[C@H]2O[C@H](CO)[C@@H](O)[C@H](O)[C@H]2O)[C@H](O)[C@@H](O)[C@@H]1O`, the Potency [1] was “inactive” and the Potency [2] was “inactive”.

In the case of `O=C1Nc2ccccc2C(O)(c2ccccc2)C1O` (stereo not drawn), the Potency [1] is reported as “inactive” and the Potency [2] is reported as “inactive”.

For `COC(=O)Cc1cc2c(c([N+](=O)[O-])c1)N(C(=O)CC[C@H](N)C(=O)O)CC2`, the Potency [1] was “inactive” and the Potency [2] was “inactive”.

With `C[C@@H]1C(=O)O[C@H]2C[C@]34[C@H]5C[C@@H](C(C)(C)C)[C@]36[C@@H](OC(=O)[C@H]6O)O[C@]4(C(=O)O5)[C@]21O` the Potency [1] was “inactive” and the Potency [2] was “inactive”.

With `CC(C)c1ccc2c(c1)C(=O)CC1[C@@](C)(C(=O)O)CCC[C@]21C` (stereo partly drawn) the Potency [1] was “inactive” and the Potency [2] was “inactive”.

For `CC(C)=CCC/C(C)=C/CCC1(C)Oc2c(c(O)cc3c2CN(C(CCC(=O)O)C(=O)O)C3=O)CC1O` (stereo not drawn), the Potency [1] was “inactive” and the Potency [2] was “inactive”.

For `Cc1c(NC(=O)c2cc(C(N)=O)nc3cc(F)ccc23)c(C(F)(F)F)nn1Cc1ccc(C#N)cc1`, the Potency [1] was “inactive” and the Potency [2] was “inactive”.

In the case of `COc1c2c(c(C)c3c1C(=O)OC3)OC1(C)CC(O)C34OC(OC)(CC(OC(C)=O)C3(C)C1C2)OC4(C)C` (stereo not drawn), the Potency [1] is reported as “inactive” and the Potency [2] is reported as “inactive”.

With `CC1=CC(=O)CC(C)(C)C1/C=C/C(C)O[C@@H]1O[C@H](CO)[C@@H](O)[C@H](O)[C@H]1O[C@@H]1OC[C@](O)(CO)[C@H]1O` (stereo partly drawn) the Potency [1] was “inactive” and the Potency [2] was “inactive”.

In the case of `COc1ccc([C@@H]2OC[C@H]3[C@@H]2CO[C@@H]3c2ccc(OC3OC(CO)C(O)C(O)C3O)c(OC)c2)cc1OC` (stereo partly drawn), the Potency [1] is reported as “inactive” and the Potency [2] is reported as “inactive”.

With `CC(=O)O[C@@H]1[C@@H](O)[C@H](O[C@H]2CC[C@]34C[C@]35CC[C@]3(C)[C@@H]([C@@]6(C)CC[C@@H](C(C)(C)O)O6)[C@@H](O)C[C@@]3(C)[C@@H]5C[C@H](O[C@@H]3O[C@H](CO)[C@@H](O)[C@H](O)[C@H]3O)[C@H]4C2(C)C)OC[C@H]1O` the Potency [1] was “inactive” and the Potency [2] was “inactive”.

For `CC1OC(OC2CCC3(C)C(CCC4(C)C3CC=C3C5CC(C)(C)CCC5(C(=O)OC5OC(CO)C(O)C(O)C5O)CCC34C(=O)O)C2(C)C)C(O)C(O)C1O` (stereo not drawn), the Potency [1] was “inactive” and the Potency [2] was “inactive”.

For `NC1(C(=O)NC(CCO)c2ccc(Cl)cc2)CCN(c2ncnc3[nH]ccc23)CC1` (stereo not drawn), the Potency [1] was 728 nM (active) and the Potency [2] was 1300 nM (active).

For `COC(=O)C1(C)c2[nH]c3ccccc3c2CCN1C(=O)CCl` (stereo not drawn), the Potency [1] was 2580 nM (active) and the Potency [2] was 2580 nM (active).
